# MCF10A rerep: DNA re-replication induction in MCF 10a cells. MCF 10A DNA re-replication, Hoechst nuclear intensity, 48 h. Potency, µM (highest dose often 46.1 µM), without a hit: top-dose activity, positive = re-replication, hits mostly activators. hit rate 2.9% among 350,000. AID 624296; also: % of control where 0% means no effect; nearly all actives have a fitted effect of over 50% in size
# KB-V1 cytotox: kills drug-selected multidrug resistant KB-V1 cells. Potency, µM (doses to about 46.1 µM), hits mostly cytotoxic. AID 1347076. KB-V1 MDR cells viability, CellTiter-Glo, 72 h. hit rate 3.4% among 400,000; also: % is scaled to controls: 0 for no effect and ±100 for the full control effect; nearly all actives have a fitted effect of over 60% in size
#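 Readout: CellTiter-Glo luminescence, 10 min after addition. Cells: KB-V1 MDR subline, 72 h at 37 degrees C with compound. Analysis: corrected, normalized data fitted to concentration-effect curves.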
# SW480 rerep: DNA re-replication induction in SW480 cells; hit rate 1.8% among 340,000; Potency, µM (top dose mostly 46.1 µM), for the others: at the top dose re-replication activation, usual class: activators; SW480 DNA re-replication, Hoechst DNA content imaging, 48 h; also: % of control where 0% means no effect; nearly all actives have a fitted effect of over 55% in size
#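 First, 250 cells per well were seeded. Next, compound or vehicle (23 nL) was pinned in, plates sat 48 hr at 37 C. Finally Hoechst was added for 40 min before fluorescence scanning.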
# RORgamma inh: ROR gamma (mouse) transcription inhibition; Drosophila S2 Gal4-RORgamma UAS-luciferase reporter, 20 h; hit rate 5.4% among 310,000; AID 2551; Potency, µM (top dose mostly 53.6 µM), inactives show top-dose activity change, negative = inhibition, usual class: inhibitors; P51450; also: % is scaled to controls: 0 for no effect and ±100 for the full control effect; nearly all actives have a fitted effect of over 60% in size
# Target sequence (P51450 whole entry, looked up, the tested form may be a part): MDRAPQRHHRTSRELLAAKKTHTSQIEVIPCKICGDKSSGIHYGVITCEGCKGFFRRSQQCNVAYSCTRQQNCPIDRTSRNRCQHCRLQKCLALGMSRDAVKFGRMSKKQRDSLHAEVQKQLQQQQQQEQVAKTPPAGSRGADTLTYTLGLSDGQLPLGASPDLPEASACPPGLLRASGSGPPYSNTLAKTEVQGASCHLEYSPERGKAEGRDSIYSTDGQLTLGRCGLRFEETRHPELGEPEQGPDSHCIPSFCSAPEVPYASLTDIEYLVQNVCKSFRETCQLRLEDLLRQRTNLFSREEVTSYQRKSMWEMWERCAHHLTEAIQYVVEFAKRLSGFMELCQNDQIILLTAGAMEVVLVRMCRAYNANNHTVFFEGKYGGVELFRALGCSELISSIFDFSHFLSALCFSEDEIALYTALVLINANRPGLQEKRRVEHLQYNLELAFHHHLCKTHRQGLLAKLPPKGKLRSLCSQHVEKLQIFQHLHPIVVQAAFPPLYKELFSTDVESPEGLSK
#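 Compounds are pin-transferred onto Drosophila Schneider cells expressing a copper-inducible Gal4–ROR gamma transactivation domain fusion. After 1 hr, copper sulfate is added to 700 uM final; luciferase is read 20 hr later.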
# Gal4-VP16 FLuc: counter-screen for ROR gamma inhibitors: Gal4-VP16 reporter; Potency, µM (top dose mostly 53.6 µM), for inactives: at the highest dose activity, negative = inhibition, most hits filed as inhibitors; hit rate 3.5% among 310,000; Drosophila S2 Gal4-VP16 UAS-luciferase, luminescence, 20 h;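 also: Gal4-VP16 expression switched on by copper sulfate through the metallothionein promoter; % is scaled to controls: 0 for no effect and ±100 for the full control effect; nearly all actives have a fitted effect of over 50% in size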
# KB-3-1 tox: KB-3-1 parental cell cytotoxicity; Potency, µM (titrated, usually from 46.1 µM), hits mostly cytotoxic; hit rate 1.4% among 400,000; AID 1347075; KB-3-1 viability, CellTiter-Glo ATP luminescence, 72 h; also: % is scaled to controls: 0 for no effect and ±100 for the full control effect; nearly all actives have a fitted effect of over 60% in size
#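 Parental KB-3-1 viability, qHTS format: 72 h compound exposure, 37 °C; CellTiter-Glo; media-only wells and DMSO plates as controls; concentration-effect fits on corrected data.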
# The depositor's hits bear a star; i = inactive; ? = inconclusive; . = no result shown; [ ] = remark or other dose. The list is not random: actives were taken first. Their share in the collection is about 10%. Calls follow the shape of the dose curve; as a rule, active = well fitted curve in the direction sought with a large enough effect; inconclusive = small, poorly fitted or top-dose-only effect, or another doubt; inactive = no such curve, though single readings can be large; an effect the other way counts as inactive or inconclusive. Potency is read from the fitted curve at half-maximal effect.
SMILES,MCF10A rerep,KB-V1 cytotox,SW480 rerep,RORgamma inh,Gal4-VP16 FLuc,KB-3-1 tox
COc1ccccc1NC(=O)C(=O)N/N=C/c1ccc([N+](=O)[O-])s1,-6.1%,?,-15.8%,15.0%,5.4%[10 µM],i
CN1CCN(C(=O)CSc2nc(-c3ccncc3)ccc2C#N)CC1,-2.5%,i,-5.2%,-12.5%,2.2%,i
Cc1c(C(=O)NCCSCc2ccc(Cl)cc2Cl)cccc1[N+](=O)[O-],?,25.9µM*,19.6%,-4.4%,-11.0%,?
COC(=O)C[C@H]1c2cc(C(F)(F)F)ccc2S(=O)(=O)N1C(C)C,.,i,.,.,.,i
COc1cc(C2=NOC(C(=O)NCc3ccco3)C2)cc(OC)c1OC (centres undefined),?,2.91µM*,?,?,-1.9%,i
Cc1ccc(S(=O)(=O)c2cn(Cc3ccccc3)c3cc(N4CCCC4)c(F)cc3c2=O)cc1C,.,i,.,.,.,i
Nc1n[nH]c2cc(=O)n(-c3cccc(C(F)(F)F)c3)nc12,-2.4%,i,7.31µM*,22.8%,-3.0%,i
COCCn1c(=N)c(S(=O)(=O)c2ccc(F)cc2)cc2c(=O)n3ccccc3nc21,18.4µM*,i,20.6µM*,6.9%,-1.5%,?
Cc1ccc(NC(=O)/C(C#N)=C/c2ccc(-c3ccc(Cl)c(C(=O)O)c3)o2)cc1C,.,i,.,.,.,?
CC(C)=CC(=O)Nc1ccc2c(c1)OCO2,-6.1%,i,-6.5%,11.2µM*,?,i
CCOc1cc(C2Nc3ccccc3C(=O)N2Cc2ccco2)ccc1OCc1ccccc1Cl (centres undefined),.,i,.,.,.,i
O=C1C(Cc2cccc([N+](=O)[O-])c2)SC(=Nc2ccccc2)N1c1ccccc1 (centres undefined),?,20.6µM*,21.5%,23.6%,-0.3%,i
COc1ccc(/C=C\C(=O)c2c(O)ccc3c(C)cc(=O)oc23)cc1OC,?,20.6µM*,?,12.6µM*,?,16.4µM*
CCN1c2ccccc2-c2nc(SCC(=O)Nc3c(C)cc(C)cc3C)ncc2S1(=O)=O,.,4.61µM*,.,.,.,10.3µM*
Clc1cccc(Cl)c1/C=N/Nc1c(Cl)cncc1Cl,2.59µM*,?,8.2µM*,?,7.2%,4.61µM*
O=C(CC[C@H]1O[C@@H](n2ccc(=O)[nH]c2=O)[C@H](O)[C@@H]1O)N[C@@H](Cc1ccccc1)C(=O)NCc1ccccc1,.,i,.,.,.,i
CC1(C)CC(=O)c2cc(C#N)c(=O)n(-c3ccc(Cl)cc3)c2C1,.,i,.,.,.,i
COc1ccc(OC)c(CN2C(=O)CSCC2(C)C(=O)Nc2c(C)cccc2C)c1 (centres undefined),.,i,.,.,.,i
CCC(=O)[C@]12O[C@@]3(C4C(=O)OCCC41)N(CC)C(C)=C(C(=O)OC)C(c1ccccc1)N3C2=O (some centres undefined),.,.,.,14.5%[10 µM],-1.7%[10 µM],.
Cn1c(=O)n(CC(=O)OCc2ccccc2)c(=O)c2c1nc1n2CCCN1C1CCCCC1,9.2µM*,?,4.3%,.,.,i
CCc1ccc(Nc2ncc3c(n2)CC(c2ccc(OC)cc2)CC3=O)cc1 (centres undefined),18.4µM*,i,20.6µM*,0.1%,-15.1%,?
COc1ccc(CCN2CCC(CNC(=O)c3cnn(-c4ccccc4)c3C3CCN(C(=O)OC(C)(C)C)CC3)CC2)cc1,.,?,.,.,.,16.4µM*
O=C1CC(c2c(Cl)cccc2Cl)c2c(ccc3ccccc23)N1 (centres undefined),.,i,.,.,.,i
Nc1ncnc(Oc2cccc3cccnc23)c1[N+](=O)[O-],-34.8%,i,?,4.47µM*,8.91µM*,i
O=C(/C=C/Nc1ccccc1)c1ccc(Cl)cc1Cl,22.5%,i,0.1%,?,?,i
SMILES,MCF10A rerep,KB-V1 cytotox,SW480 rerep,RORgamma inh,Gal4-VP16 FLuc,KB-3-1 tox
CCC(=O)Nc1cccc(NC(=O)CN2CCN(c3ccccc3OC)CC2)c1,-8.5%,i,-2.8%,1.9%,2.8%,i
C=CCOC(=O)N[C@H](/C(C(=O)OC)=C(\C)NCc1ccccc1)c1ccc2c(c1)OCO2,.,.,.,-1.2%,2.8%,.
Cc1nnc(SCC(=O)Nc2sccc2C(N)=O)n1Cc1ccccc1,2.0%,i,10.5%,4.47µM*,-6.3%,i
COc1ccccc1N=c1oc2cc(O)ccc2cc1C(N)=O,18.4µM*,?,11.2µM*,?,-22.9%,?
COc1cccc(CNC(=O)c2ccc(CS(=O)Cc3ccccc3Cl)o2)c1 (centres undefined),.,?,.,.,.,i
CSc1nc2cc(S(=O)(=O)N3CCOCC3)ccc2s1,-3.6%,i,-8.6%,11.2%,-8.6%,?
CCOC(=O)[C@]12CCCC=C1N(Cc1ccco1)C(=O)[C@H](CC(=O)NCCc1ccccc1OC)C2,.,?,.,.,.,i
CC(C)(C)NC(=O)C1c2ccccc2OCC(=O)N1Cc1ccccc1 (centres undefined),.,i,.,.,.,i
Cc1ccc(C)c(NC(=O)C2CCCN(S(=O)(=O)c3c(C)noc3/C=C/N(C)C)C2)c1 (centres undefined),18.4µM*,i,18.7%,-0.1%,-6.0%,i
S=C(NCc1ccco1)Nc1ccc(Oc2ccc(Cl)cc2)cc1,7.31µM*,i,10.9%,2.82µM*,11.2µM*,i
COc1ccc(NS(=O)(=O)c2cc(N/C(=N\S(=O)(=O)c3ccccc3)c3ccc(F)cc3)ccc2Cl)cc1,13µM*,20.6µM*,?,?,-5.0%,20.6µM*
